# PubChem BioAssay (NCATS)
# Inconclusive results are not listed. Active and inactive are the calls of the source. Unless noted, calls follow the shape of the dose curve; as a rule, active = well fitted curve in the direction sought with a large enough effect in the repeat runs; inconclusive = weak or mixed curves; inactive = no such curve, though single readings can be large; an effect the other way counts as inactive or inconclusive.
# Target: Cytochrome P450 2D6 (Homo sapiens) (UniProt P10635)
# Assay: Cytochrome P450 family 2 subfamily D member 6 (CYP2D6) small molecule antagonists: luciferase biochemical (cell-free) qHTS assay (AID 1645840); also: nearly all actives have a fitted effect of over 55% in size
# Conditions: P450-Glo CYP2D6 enzyme, luciferin luminescence, 1 h; series mostly up to 57.4 µM; activity change, negative = inhibition: at the top concentration
# Method in brief: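 P450-Glo luminescent screen: recombinant CYP2D6 enzyme–proluciferin substrate mix preincubated with compound 10 min at room temperature, then NADPH regeneration added for 1 h at room temperature. Detection reagent added for 20 min; luciferin light read as relative luminescence units.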
# % is scaled to controls: 0 for no effect and ±100 for the full control effect.
# Cytochrome P450 2D6 (Homo sapiens), sequence (P10635 whole entry, looked up): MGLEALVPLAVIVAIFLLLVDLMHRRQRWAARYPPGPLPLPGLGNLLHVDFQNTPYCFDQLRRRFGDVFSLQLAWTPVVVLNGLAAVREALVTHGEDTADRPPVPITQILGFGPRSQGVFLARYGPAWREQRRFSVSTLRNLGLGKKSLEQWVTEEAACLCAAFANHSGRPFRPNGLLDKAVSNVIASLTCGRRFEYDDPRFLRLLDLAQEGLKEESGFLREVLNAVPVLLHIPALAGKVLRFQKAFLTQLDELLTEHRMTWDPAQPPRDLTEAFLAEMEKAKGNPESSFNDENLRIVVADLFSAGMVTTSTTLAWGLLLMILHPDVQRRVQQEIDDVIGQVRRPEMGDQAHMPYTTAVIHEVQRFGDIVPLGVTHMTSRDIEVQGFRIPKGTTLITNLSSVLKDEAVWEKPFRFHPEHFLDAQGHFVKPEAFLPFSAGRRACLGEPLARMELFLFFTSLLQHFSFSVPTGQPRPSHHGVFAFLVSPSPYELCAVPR
row,SMILES,"activity change, negative = inhibition"
1,Oc1cn2c(n1)Nc1ccc(Cl)c(Cl)c1C2,3.28% [at 23.9 µM] (inactive)
2,CC(O)CN(CCN(CC(C)O)CC(C)O)CC(C)O (centres undefined),-10.5% (inactive)
3,COc1ccc2cc1Oc1cc3c(cc1OC)CC[N+](C)(C)[C@H]3Cc1ccc(cc1)Oc1c(OC)c(OC)cc3c1[C@@H](C2)[N+](C)(C)CC3,-22.1% (inactive)
4,N[C@@H](CSSC[C@H](N)C(=O)O)C(=O)O,-1.65% [at 0.91 µM] (inactive)
5,N[C@H](C(=O)O)c1ccc(O)cc1,21.2% [at 23.9 µM] (inactive)
6,O=S(=O)(O)NC1CCCCC1,-0.953% (inactive)
7,Cc1cccc(C)c1NC(=O)CN(CC(=O)O)CC(=O)O,6.34% (inactive)
8,CCC(=O)Nc1ccc(O)cc1,-3.86% (inactive)
9,CC1CC(OC(=O)C(O)c2ccccc2)CC(C)(C)N1C (centres undefined),-25.3% (inactive)
10,CC(C)(C)C(=O)NCCCC(=O)O,16.9% (inactive)
11,CC1(C)CO[C@@H](CC(=O)O)CN1,2.39% (inactive)

# Target: Cytochrome P450 2C9 (Homo sapiens) (UniProt P11712)
# Assay: Cytochrome P450 family 2 subfamily C member 9 (CYP2C9) small molecule antagonists: luciferase biochemical (cell-free) qHTS assay (AID 1645842); also: nearly all actives have a fitted effect of over 55% in size; also: potency is read from the fitted curve at half-maximal effect
# Conditions: P450-Glo CYP2C9 enzyme assay, luciferin luminescence; series mostly up to 57.4 µM; activity change, negative = inhibition: at the top concentration
# Method in brief: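 Luminescence, after 20 min with luciferin detection reagent, reflected CYP2C9 turnover during a 1 h NADPH-driven reaction at 37C. Enzyme-substrate mix contained 0.4% bovine serum albumin and was preincubated with compound 10 min at room temperature.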
# Cytochrome P450 2C9 (Homo sapiens), sequence (P11712 whole entry, looked up): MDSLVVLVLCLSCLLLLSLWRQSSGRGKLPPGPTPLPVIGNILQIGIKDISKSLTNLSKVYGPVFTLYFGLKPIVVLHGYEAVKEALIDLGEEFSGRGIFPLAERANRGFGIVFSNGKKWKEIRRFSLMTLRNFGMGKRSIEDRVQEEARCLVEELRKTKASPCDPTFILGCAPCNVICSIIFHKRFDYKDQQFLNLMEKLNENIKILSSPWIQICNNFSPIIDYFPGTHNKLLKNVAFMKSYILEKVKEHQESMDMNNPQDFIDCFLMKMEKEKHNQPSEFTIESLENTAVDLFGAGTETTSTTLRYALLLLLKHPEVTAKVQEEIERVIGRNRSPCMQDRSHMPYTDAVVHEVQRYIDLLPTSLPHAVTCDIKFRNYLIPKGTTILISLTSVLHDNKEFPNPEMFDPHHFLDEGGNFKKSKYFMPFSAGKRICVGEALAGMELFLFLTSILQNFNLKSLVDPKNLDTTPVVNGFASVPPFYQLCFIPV
SMILES,"activity change, negative = inhibition",Potency
CCCOC(=O)c1ccccc1,12.4% (inactive),–
CN(C)CCCO[C@@H]1[C@H]2OC(C)(C)O[C@H]2O[C@@H]1C(O)CO (some centres undefined),2.63% (inactive),–
COc1ccccc1O,5.06% [at 115 µM] (inactive),–
CC12CCC(CC1)C(C)(C)O2,20.3% (inactive),–
O=C(O)CC(O)C(=O)O (centres undefined),13.4% (inactive),–
CC1(C)OC(=O)NC1=O,13% (inactive),–
CC[C@@]1(c2ccccc2)NC(=O)N(C)C1=O,12% (inactive),–
O=Cc1ccccc1C=O,3.75% (inactive),–
Oc1ccc(C(O)CNCCCCCCNCC(O)c2ccc(O)c(O)c2)cc1O (centres undefined),4.08% (inactive),–
CC/C=C(\C(=O)N[C@@H]1C(=O)N2C(C(=O)OCOC(=O)C(C)(C)C)=C(COC(N)=O)CS[C@H]12)c1csc(N)n1,–,15.5 µM (active)
N[C@@H](CSCCCO)C(=O)O,9.66% [at 23.9 µM] (inactive),–
CCOC(=O)[C@H](CCc1ccccc1)N[C@@H](C)C(=O)N1C(=O)N(C)C[C@H]1C(=O)O,–,inactive
CCCCN(CCCC)CCCOC(=O)c1ccc(N)cc1,-12.6% (inactive),–
CCOc1ccc2ccccc2c1C(=O)N[C@@H]1C(=O)N2[C@@H]1SC(C)(C)[C@@H]2C(=O)O,-11.6% (inactive),–
CN1CCOC(c2ccccc2)c2ccccc2C1 (centres undefined),14.5% (inactive),–
C[C@@H]1CCN(C(=O)[C@H](CCCN=C(N)N)NS(=O)(=O)c2cccc3c2NC[C@H](C)C3)[C@@H](C(=O)O)C1,8.63% (inactive),–
COc1cc(C(=O)N2CCOCC2)cc(OC)c1OC,4.98% (inactive),–
NCC(=O)CCC(=O)O,25.4% (inactive),–
Oc1cn2c(n1)Nc1ccc(Cl)c(Cl)c1C2,–,6.74 µM (active)
CC(O)CN(CCN(CC(C)O)CC(C)O)CC(C)O (centres undefined),2.33% (inactive),–
COc1ccc2cc1Oc1cc3c(cc1OC)CC[N+](C)(C)[C@H]3Cc1ccc(cc1)Oc1c(OC)c(OC)cc3c1[C@@H](C2)[N+](C)(C)CC3,2.09% (inactive),–
CC(=O)Oc1c(C)c(C)c2c(c1C)CC[C@@](C)(CCC[C@H](C)CCC[C@H](C)CCCC(C)C)O2,-4.87% (inactive),–
N[C@@H](CSSC[C@H](N)C(=O)O)C(=O)O,15.4% [at 0.91 µM] (inactive),–
N[C@H](C(=O)O)c1ccc(O)cc1,13.5% [at 23.9 µM] (inactive),–
O=S(=O)(O)NC1CCCCC1,19.6% (inactive),–
Cc1cccc(C)c1NC(=O)CN(CC(=O)O)CC(=O)O,17.6% (inactive),–
CCC(=O)Nc1ccc(O)cc1,15.8% (inactive),–
CC1CC(OC(=O)C(O)c2ccccc2)CC(C)(C)N1C (centres undefined),10.7% (inactive),–
CC(C)(C)C(=O)NCCCC(=O)O,6.27% (inactive),–
CC1(C)CO[C@@H](CC(=O)O)CN1,0.162% (inactive),–

# Test system: not listed separately
# Assay: Primary qHTS for inhibitors of nuclear receptor binding SET domain protein 2 (NSD2) in an isogenic RCH-ACV NSD2 p.E1099K mutant (9B) (AID 1645876; active = well fitted curve in the direction sought with a large enough effect; an effect the other way counts as inactive or inconclusive; also: nearly all actives have a fitted effect of over 70% in size)
# Conditions: RCH-ACV (leukaemia line) NSD2 E1099K (9B) viability, CellTiter-Glo, 72 h; series mostly up to 44.9 µM; activity change, negative = viability loss: at the top concentration
SMILES,"activity change, negative = viability loss",outcome,Potency
CCCOC(=O)c1ccccc1,-6.76% (inactive),–,–
CN(C)CCCO[C@@H]1[C@H]2OC(C)(C)O[C@H]2O[C@@H]1C(O)CO (some centres undefined),3.8% (inactive),–,–
CC12CCC(CC1)C(C)(C)O2,-9.24% (inactive),–,–
O=C(O)CC(O)C(=O)O (centres undefined),–,inactive,–
CC1(C)OC(=O)NC1=O,–,inactive,–
CC[C@@]1(c2ccccc2)NC(=O)N(C)C1=O,–,inactive,–
O=Cc1ccccc1C=O,–,inactive,–
CC1(C)S[C@@H]2[C@H](NC(=O)Cc3ccccc3)C(=O)N2[C@H]1C(=O)O (tested in a mixture with another compound),-21% (inactive),–,–
Oc1ccc(C(O)CNCCCCCCNCC(O)c2ccc(O)c(O)c2)cc1O (centres undefined),-17.8% (inactive),–,–
CC/C=C(\C(=O)N[C@@H]1C(=O)N2C(C(=O)OCOC(=O)C(C)(C)C)=C(COC(N)=O)CS[C@H]12)c1csc(N)n1,4.34% (inactive),–,–
N[C@@H](CSCCCO)C(=O)O,5.6% [at 17.3 µM] (inactive),–,–
CCOC(=O)[C@H](CCc1ccccc1)N[C@@H](C)C(=O)N1C(=O)N(C)C[C@H]1C(=O)O,–,–,inactive
CCCCN(CCCC)CCCOC(=O)c1ccc(N)cc1,-10.1% (inactive),–,–
CCOc1ccc2ccccc2c1C(=O)N[C@@H]1C(=O)N2[C@@H]1SC(C)(C)[C@@H]2C(=O)O,-1.53% (inactive),–,–
CN1CCOC(c2ccccc2)c2ccccc2C1 (centres undefined),–,–,inactive
C[C@@H]1CCN(C(=O)[C@H](CCCN=C(N)N)NS(=O)(=O)c2cccc3c2NC[C@H](C)C3)[C@@H](C(=O)O)C1,9.9% (inactive),–,–
COc1cc(C(=O)N2CCOCC2)cc(OC)c1OC,–,inactive,–

SMILES,"activity change, negative = viability loss",outcome,Potency
O=C1OC(OC(=O)c2cccnc2Nc2cccc(C(F)(F)F)c2)c2ccccc21 (centres undefined),4.95% (inactive),–,–
O=C(O)COc1nn(Cc2ccccc2)c2ccccc12,3.49% (inactive),–,–
NCC(=O)CCC(=O)O,1.8% (inactive),–,–
CC1=C(C/C=C(\C)CCC[C@H](C)CCC[C@H](C)CCCC(C)C)C(=O)c2ccccc2C1=O,8.19% (inactive),–,–
Oc1cn2c(n1)Nc1ccc(Cl)c(Cl)c1C2,6.2% [at 17.3 µM] (inactive),–,–
CC(O)CN(CCN(CC(C)O)CC(C)O)CC(C)O (centres undefined),3.12% (inactive),–,–
COc1ccc2cc1Oc1cc3c(cc1OC)CC[N+](C)(C)[C@H]3Cc1ccc(cc1)Oc1c(OC)c(OC)cc3c1[C@@H](C2)[N+](C)(C)CC3,5.55% (inactive),–,–
CC(=O)Oc1c(C)c(C)c2c(c1C)CC[C@@](C)(CCC[C@H](C)CCC[C@H](C)CCCC(C)C)O2,–,inactive,–
N[C@@H](CSSC[C@H](N)C(=O)O)C(=O)O,-6.57% [at 0.588 µM] (inactive),–,–
N[C@H](C(=O)O)c1ccc(O)cc1,-5.06% [at 17.3 µM] (inactive),–,–
O=S(=O)(O)NC1CCCCC1,0.349% (inactive),–,–
Cc1cccc(C)c1NC(=O)CN(CC(=O)O)CC(=O)O,0.0037% (inactive),–,–
CCC(=O)Nc1ccc(O)cc1,2.15% (inactive),–,–
CC1CC(OC(=O)C(O)c2ccccc2)CC(C)(C)N1C (centres undefined),–,inactive,–
CC(C)(C)C(=O)NCCCC(=O)O,2.11% (inactive),–,–
CC1(C)CO[C@@H](CC(=O)O)CN1,3.84% (inactive),–,–
